# Source: PubChem BioAssay (EPA / NIEHS)
# Several values for one entry are separate records, joined by “and”; a condition that tells them apart may be missing. Equal entries are not always repeated. Activity calls are given as the source filed them. Rule for the calls: active = hit-call score of the fitted dose curve at least 0.9, where 1 is the maximum; inactive = score below 0.9.
# Read-out: Tumor necrosis factor (Homo sapiens) (UniProt P01375)
# Test: BSK_BT_xTNFa: BioMAP Diversity Plus: BT Assay for Tumor necrosis factor alpha (TNF-alpha) Biomarker Activity (AID 2284230)
# Details: primary human B cells with PBMC
# Description: BSK_BT is a cell-based, multiplexed-readout assay that uses B cell and peripheral blood mononuclear cells, a human vascular primary cell co-culture, with measurements taken at 24 hours after chemical dosing in a microplate: 96-well plate.BSK_BT_xTNFa is an assay component of the BSK_BT assay. It measures secreted TNF-alpha related to regulation of gene expression using LumineX xMAP technology.Data from the assay component BSK_BT_xTNFa was analyzed at the endpoint, BSK_BT_xTNFa, in the positive analysis fitting direction relative to DMSO as the negative control and baseline of activity. Using a type of cytokine quantitation reporter, gain or loss-of-signal activity can be used to understand protein changes. To generalize the intended target to other relatable targets, this assay endpoint is annotated to the 'cytokine' intended target family, where the subfamily is 'inflammatory factor'.
# The levels of cell surface (or secreted, indicated by the prefix "s") biomarker endpoints were measured by ELISA. Overt cytotoxicity to cells in confluent adherent cultures (all systems other than the BT system) was assessed by measuring total protein levels using sulforhodamine B (SRB) staining in parallel cultures at the time of biomarker measurements, indicated as SRB endpoints. For proliferation assays for adherent cell types, individual cell types are cultured at sub-confluence and relative cell numbers quantified by SRB staining at time points optimized for each system (48 h: 3C and CASM3C systems; 72 h: BT and HDF3CGF systems; 96 h: SAg system). SRB was performed by staining cells with 0.1% SRB after fixation with 10% TCA and reading wells at 560 nm.Viability and proliferation of PBMC (T cells) was quantified by Alamar Blue reduction for the SAg and BT systems. For PBMC viability (referred to as PBMC Cytotoxicity within the assay endpoint names), cells were plated (75,000/well in a 96-well plate) and then chemical samples added for 1 h before addition of activators, SEB and TSST-1 (20 ng/mL final concentration each). Cells were incubated for 90 h. Then, Alamar Blue (20 uL/well) (Invitrogen, Cat DAL1100) was added for 6 h, and the plates were read with a fluorescence microplate reader at 546/580 nm (excitation/emission). For PBMC proliferation, cells were plated and activated as above but incubated for only 16 h prior to addition of Alamar Blue. Plates were read after 6 h.
# Sequence of Tumor necrosis factor (Homo sapiens) (P01375 whole entry, looked up): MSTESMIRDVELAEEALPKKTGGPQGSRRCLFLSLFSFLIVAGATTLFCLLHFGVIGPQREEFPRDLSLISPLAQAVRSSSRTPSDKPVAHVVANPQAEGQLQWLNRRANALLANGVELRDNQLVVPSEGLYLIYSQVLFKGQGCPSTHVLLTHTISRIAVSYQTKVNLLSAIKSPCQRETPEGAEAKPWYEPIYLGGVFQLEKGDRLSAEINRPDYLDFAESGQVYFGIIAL
Structure (SMILES),outcome,AC50
CCCOC(=O)c1ccccc1C(=O)OCCC,inactive,–
O=C1C=CC(=O)C=C1,–,24 µM (active) and 33.1 µM (active)
Cc1ccc(OP(=O)(Oc2ccc(C)cc2)Oc2ccc(C)cc2)cc1 (tested in a mixture with another compound),inactive,–
O=c1c2ccccc2c(=O)c2c1cc(Cl)c1[nH]c3c([nH]c12)c(Cl)cc1c(=O)c2ccccc2c(=O)c13,inactive,–
Oc1cc(Cl)ccc1Cl,inactive,–
CC(C)CCCCCCCOC(=O)c1ccccc1C(=O)OCCCCCCCC(C)C,inactive,–
CC(C)(C)C(O)C(Oc1ccc(-c2ccccc2)cc1)n1cncn1 (stereo not given),inactive,–
CCc1cc(C)cc(CC)c1-c1c(OC(=O)C(C)(C)C)n2n(c1=O)CCOCC2,inactive,–
CC(C)(C)C(=O)CCl,inactive,–
O=c1[nH]c(Cl)c(Cl)cc1Cl,inactive,–
C=CC(=O)OCC(CC)CCCC (stereo not given),inactive,–
CNC(=O)Oc1cc(C)c(SC)c(C)c1,–,29.7 µM (active)
O=P1(NCCCl)OCCCN1CCCl (stereo not given),inactive,–
COCC(=O)N(c1c(C)cccc1C)N1CCOC1=O,inactive,–
Nc1ccc(-c2ccc(N)c(N)c2)cc1N,inactive,–
CCCCCCCCCCCC#N,inactive,–
O=[N+]([O-])C=Cc1ccccc1,–,8.35 µM (active)
COC(C)(C)CCC[C@H](C)C/C=C/C(C)=C/C(=O)OC(C)C,–,32.5 µM (active)
C=CCN(CC=C)C(=O)C(Cl)Cl,inactive,–
CC(=O)/C=C/c1ccccc1,–,20 µM (active)
O=C(O)CCCc1ccc(N(CCCl)CCCl)cc1,–,23.6 µM (active) and 20 µM (active)
c1ccc(Nc2ccc3ccccc3c2)cc1,–,20 µM (active)
CCC(C)c1cc([N+](=O)[O-])cc([N+](=O)[O-])c1OC(=O)C=C(C)C (stereo not given),–,30.8 µM (active)
CC1(C)[C@H](C(=O)O[C@H](C#N)c2cccc(Oc3ccccc3)c2)[C@@H]1C=C(Br)Br,inactive,–
CC(C)(c1cc(Cl)c(O)c(Cl)c1)c1cc(Cl)c(O)c(Cl)c1,inactive,–
Clc1ccc(-c2ccccc2)cc1,inactive,–
CC(C)COP(=O)(OCC(C)C)OCC(C)C,inactive,–
O=C1C(Cl)=C(Cl)C(=O)C(Cl)=C1Cl,–,20 µM (active)
CC(C)CCCCCCCOP(=O)(Oc1ccccc1)Oc1ccccc1,–,31.3 µM (active)
O=S(=O)(c1ccccc1)c1ccccc1,inactive,–
